# Most compounds without a hit are left out; they make up all but 9.4% or so of the library.
# AMA1 RON2 block = qHTS for Inhibitors of AMA1-RON; Towards Development of Antimalarial Drug Lead: Primary Screen | AlphaScreen AMA1-biotinylated RON2 peptide binding | 360,000 compounds, 0.2% hits | AID 720542, 2013 | Potency, µM (doses to about 58.2 µM), for the others: top-dose activity change, negative = inhibition, usual class: inhibitors;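 further: 0% = vehicle wells and -100% = peptide control; nearly all actives have a fitted effect of over 45% in size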
#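 AMA1 (3D7) with his tag at 25 nM final met compounds first, then biotinylated RON2 peptide at 25 nM; detection used donor plus acceptor beads, 10 µg/mL apiece, read by AlphaScreen after 30 min at room temperature.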
# SARS PLP yeast = qHTS of Yeast-based Assay for SARS-CoV PLP; S. cerevisiae expressing SARS-CoV PLpro, growth rescue; Potency, µM (titrated, usually from 32.9 µM), without a hit: at the top dose activity, positive = growth rescue, hits mostly activators; 330,000 compounds, 0.19% hits; calls by dose curve; further: 0% is about no effect; nearly all actives have a fitted effect of over 55% in size
# Pf growth 48h = Primary qHTS for delayed death inhibitors of the malarial parasite plastid, 48 hour incubation | P. falciparum luciferase growth in erythrocytes, 48 h | Potency, µM (series often up to 28.7 µM), for the others: at the top dose activity change, negative = inhibition, actives largely listed as inhibitors | 310,000 compounds, 5.9% hits; further: on the % scale 0 is the no-effect control and ±100 the full control effect
#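 Here the parasites carry a stable luciferase gene and grow inside erythrocytes in Albumax-based RPMI medium with compound for one erythrocytic cycle. Activity is scored as loss of luminescent signal.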
# Pf growth 96h = Primary qHTS for delayed death inhibitors of the malarial parasite plastid, 96 hour incubation. 320,000 compounds, 6.9% hits. P. falciparum luciferase reporter growth, 96 h. Potency, µM (top dose mostly 28.7 µM), for the others: at the highest dose activity change, negative = inhibition, most hits filed as inhibitors; further: on the % scale 0 is the no-effect control and ±100 the full control effect
#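 Cell-based qHTS: luciferase-tagged P. falciparum in erythrocytes (2% hematocrit, 0.05% parasitemia final) incubated with compounds for 96 hours, 37 C, 5% CO2; luciferase detection reagent then added and luminescence measured.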
# * = called active by the depositor; ? = inconclusive; nt = no result given; [ ] = remark or other dose. Unless noted, the call rests on the fitted dose curve; in most records, active means well fitted curve in the direction sought with a large enough effect; inconclusive means small, poorly fitted or top-dose-only effect, or another doubt; inactive means no such curve, though single readings can be large; an effect the other way counts as inactive or inconclusive. Potency means the concentration at half of the fitted maximal effect.
SMILES,AMA1 RON2 block,SARS PLP yeast,Pf growth 48h,Pf growth 96h
COc1ccc(C(=O)C=Cc2ccc(OCc3ccccc3)c(OC)c2)cc1OC,-6%,nt,nt,nt
CCC1(c2ccccc2)NC(=O)N(CC(=O)Nc2cc(Cl)ccc2N2CCN(C)CC2)C1=O (stereo unspecified),104%,-5%,12µM*,?
COC(=O)[C@@]1(C)[C@H]2C(=O)N(Cc3ccccc3)C(=O)[C@H]2[C@H]2CN=C(SC)N21,23%,-7%,nt,nt
CCOC(=O)C1=C(C)N=C2SC(C)C(=O)N2C1/C=C/c1ccccc1OC (stereo unspecified),-2%,18%,12µM*,nt
COc1cc(CNCCc2ccc(S(N)(=O)=O)cc2)ccc1OCC(=O)NC(C)(C)C,11%[11.6 µM],20%,-17%,13µM*
Cn1ccnc1SCCNC(=O)CCc1nnc(CCCCc2ccccc2)o1,4%,-1%,-23%,?
COc1cc(CCC(=O)Nc2cc(S(=O)(=O)N3CCOCC3)ccc2OC(C)C)cc(OC)c1OC,0%,nt,nt,nt
CCC(=O)Nc1ccc(Cl)c(NC(=O)c2ccc(Br)o2)c1,1%,-15%,16%,nt
CC(Oc1ccccc1)C(=O)Nc1nnc(C2CCCCC2)s1 (stereo unspecified),-11%,0%,27%,0.0029µM*
CCOc1cc(N2CCOCC2)c(OCC)cc1NC(=O)COC(=O)c1ccc(Cl)cc1N,-1%,4%,?,?
CC(C)(C)CN1CCN(Cc2cc3ccccc3[nH]2)CC1CCO (stereo unspecified),5%,-4%,12%,5.2µM*
CCC(NC(=O)CCc1c(C)c2cc3c(C)c(C)oc3cc2oc1=O)C(=O)N[C@@H](Cc1ccccc1)C(=O)O (stereo partly specified),58%,6%,-22%,?
N/C(=N\NC(=O)c1sccc1OCc1ccc(Cl)cc1Cl)c1ccccn1,33%,-1%,3.3µM*,?
Cc1nc2ccc(Br)cn2c1C(=O)N/N=C\c1ccccc1Cl,-2%,-4%,70%,3.3µM*
COc1ccccc1COCC(O)CN(Cc1ccco1)Cc1ccccc1O (stereo unspecified),2%,-1%,8.3µM*,5.2µM*
Cc1cc(C)c(S(=O)(=O)N2CCCCC2)cc1N(C)S(=O)(=O)c1ccc(Cl)cc1,0%,-3%,?,?
N#Cc1nc(-c2ccc(OCc3ccc(Cl)cc3)cc2)oc1NCCCn1ccnc1,-11%,0%,2.3µM*,?
CCn1c(SCC(=O)c2c[nH]c3ccccc23)nc2cc(S(=O)(=O)N3CCOCC3)ccc21,5%,-4%,9.3µM*,2.3µM*
CCOC(=O)C1CCCN(C(=O)c2ccc(C)c(NC(=O)C3=C(C)OCCS3)c2)C1 (stereo unspecified),-2%,4%,-6%,39%
O=C(C1CCN(S(=O)(=O)c2cccs2)CC1)N1CCN(c2ccccc2)CC1,0%,5%,nt,?
CCCCCCc1cc2cc(C(=O)Nc3cccc(OC)c3)c(=O)oc2cc1O,-7%,3%,?,18%
Cn1ccnc1SCC(=O)Nc1cccc(C#N)c1,-4%,5%,nt,nt
COc1cc(C(=O)NC2CC(C)(C)CC(C)(C)C2)ccc1OC1CCN(C(C)=O)CC1,14%,-11%,?,9.3µM*
CC1=NN(C(N)=S)C(=O)C1N=Nc1c(Br)cc(Br)cc1Br (stereo unspecified),63%,-21%,15%,-20%
COc1ccc2c(CN3CCCC3)cc(=O)oc2c1,0%,nt,nt,nt
SMILES,AMA1 RON2 block,SARS PLP yeast,Pf growth 48h,Pf growth 96h
CC1=NN(C(N)=S)C(=O)C1N=Nc1ccc(C)cc1C (stereo unspecified),nt,-11%,nt,8.3µM*
O=C(NCc1ccccc1F)c1ccc(S(=O)(=O)NCc2ccco2)cc1,4%,-8%,?,2%
COc1ccc(C2SCC(=O)N2Cc2ccccc2)cc1 (stereo unspecified),-6%,-2%,14%,10%
COc1ccc(OCCCN2CCc3ccccc3C2)cc1,-6%,8%,11%,0%
CC1=C(C(=O)Nc2cc(C(=O)N3CCN(c4cccc(C)c4C)CC3)ccc2C)SCCO1,-10%,-10%,-13%,10µM*
COc1ccc2[nH]c3c(=O)n(/N=C/c4ccc(OC)c(CN5CCCC5)c4)c(C)nc3c2c1,-1%,0%,?,?
Cc1ccc(C)c(S(=O)(=O)N2CCN(C(=O)CSc3ccccc3)CC2)c1,4%,1%,15%,-11%
Cc1nc2ccccc2c(=O)n1-c1ccc(NS(=O)(=O)c2ccccc2)cc1,-7%,3%,-4%,5%
CCOc1ccc(CN(C(=O)c2oc3ccccc3c2C)C2CCS(=O)(=O)C2)cc1 (stereo unspecified),-15%,-3%,-40%,?
Cc1ccc2c(C)c(C(=O)Nc3ccc(S(=O)(=O)Nc4onc(C)c4C)cc3)oc2c1,-17%,14%,12%,9.3µM*
O=C(CCc1nc2ccccc2c(=O)[nH]1)N1CCN(S(=O)(=O)c2ccccc2Br)CC1,15%,?,?,?
COc1cc(NC(=O)c2ccc(OC)c([N+](=O)[O-])c2)ccc1NC(=O)c1cccs1,3%,-10%,19%,-9%
Cc1ccc(-n2nc3c(=O)n(CC(=O)NCCc4ccc(Cl)cc4)nc(C)c3c2C)cc1,5%,-2%,20%,0.93µM*
COc1ccc(Nc2cc(NCCCO)c([N+](=O)[O-])c3nonc23)cc1,-3%,2%,?,?
COC(=O)c1sccc1OC(C)C(C)=O (stereo unspecified),-18%,-1%,-1%,-1%
CC(=O)c1c(C(C)=O)c(C)n(-c2ccc(C)c(NC(=O)c3ccccc3Cl)c2)c1C,-10%,-3%,?,2.9µM*
Cc1ccc(S(=O)(=O)N2CCN(c3nc4ccccc4nc3-n3nc(C)cc3C)CC2)cc1,35%,5%,10µM*,17%
Cc1cccc(Oc2ccc(S(=O)(=O)N3CCCCC3)cc2NC(=O)C2=COCCO2)c1,0%,nt,13µM*,?
Cn1cccc1/C=N/N1CCN(Cc2ccccc2)CC1,-17%,-1%,-10%,14%
CCn1nc(C)cc1C(=O)NC1CCCc2c1cnn2-c1ccc(C)c(C)c1 (stereo unspecified),11%,-9%,?,15µM*
CCCCOc1ccc(C(=O)N/C(=C\c2cccc([N+](=O)[O-])c2)C(=O)OC(C)C)cc1,-3%,-4%,0.59µM*,0.47µM*
O=C(CCCN1C(=O)C(c2ccccc2)Oc2cccnc21)Nc1cccc(F)c1 (stereo unspecified),-4%,0%,10µM*,?
O=C(O)CCN1C(=O)C2C3c4ccccc4C(c4ccccc43)[C@@H]2C1=O (stereo partly specified),2%,0%,-14%,0%
Nc1nonc1C(=Nc1ccc(Br)cc1)NO,8%,22%,nt,83%
Cc1nn(-c2ccccc2)c(N)c1C(c1ccc(C(C)C)cc1)c1c(C)nn(-c2ccccc2)c1N,1%,3%,10µM*,0%
Cn1c2ccccc2c(=O)c2c(=O)n(C3CCCCC3)c(-c3cccs3)nc21,-4%,-3%,6.6µM*,nt
COc1ccccc1CNc1ncnc2nc[nH]c12,1%,7%,-2%,?
COc1cccc(OC)c1C(=O)NC(=S)Nc1cc(-c2nc3ccccc3[nH]2)ccc1Cl,3%,-38%,4.1µM*,?

# Screening results: PubChem BioAssay, National Center for Advancing Translational Sciences (NCATS)
